This passage reports Potency results from ChEMBL document CHEMBL1201862, “PubChem BioAssay data set” (2004).

Out of some 400,000 compounds screened, about 2,100 (0.53%) were called active. Another 14% or so got no clear call; they are omitted. How the calls were made is not given here. The list comes from a sample in which actives are over-represented; it also holds similar structures and randomly drawn compounds.

For this test, the target named is Ataxin-2 (Homo sapiens) (UniProt Q99700). The test can be described thus: qHTS for Inhibitors of ATXN expression. It counts as functional.
Ataxin-2 (Homo sapiens), sequence (Q99700 whole entry): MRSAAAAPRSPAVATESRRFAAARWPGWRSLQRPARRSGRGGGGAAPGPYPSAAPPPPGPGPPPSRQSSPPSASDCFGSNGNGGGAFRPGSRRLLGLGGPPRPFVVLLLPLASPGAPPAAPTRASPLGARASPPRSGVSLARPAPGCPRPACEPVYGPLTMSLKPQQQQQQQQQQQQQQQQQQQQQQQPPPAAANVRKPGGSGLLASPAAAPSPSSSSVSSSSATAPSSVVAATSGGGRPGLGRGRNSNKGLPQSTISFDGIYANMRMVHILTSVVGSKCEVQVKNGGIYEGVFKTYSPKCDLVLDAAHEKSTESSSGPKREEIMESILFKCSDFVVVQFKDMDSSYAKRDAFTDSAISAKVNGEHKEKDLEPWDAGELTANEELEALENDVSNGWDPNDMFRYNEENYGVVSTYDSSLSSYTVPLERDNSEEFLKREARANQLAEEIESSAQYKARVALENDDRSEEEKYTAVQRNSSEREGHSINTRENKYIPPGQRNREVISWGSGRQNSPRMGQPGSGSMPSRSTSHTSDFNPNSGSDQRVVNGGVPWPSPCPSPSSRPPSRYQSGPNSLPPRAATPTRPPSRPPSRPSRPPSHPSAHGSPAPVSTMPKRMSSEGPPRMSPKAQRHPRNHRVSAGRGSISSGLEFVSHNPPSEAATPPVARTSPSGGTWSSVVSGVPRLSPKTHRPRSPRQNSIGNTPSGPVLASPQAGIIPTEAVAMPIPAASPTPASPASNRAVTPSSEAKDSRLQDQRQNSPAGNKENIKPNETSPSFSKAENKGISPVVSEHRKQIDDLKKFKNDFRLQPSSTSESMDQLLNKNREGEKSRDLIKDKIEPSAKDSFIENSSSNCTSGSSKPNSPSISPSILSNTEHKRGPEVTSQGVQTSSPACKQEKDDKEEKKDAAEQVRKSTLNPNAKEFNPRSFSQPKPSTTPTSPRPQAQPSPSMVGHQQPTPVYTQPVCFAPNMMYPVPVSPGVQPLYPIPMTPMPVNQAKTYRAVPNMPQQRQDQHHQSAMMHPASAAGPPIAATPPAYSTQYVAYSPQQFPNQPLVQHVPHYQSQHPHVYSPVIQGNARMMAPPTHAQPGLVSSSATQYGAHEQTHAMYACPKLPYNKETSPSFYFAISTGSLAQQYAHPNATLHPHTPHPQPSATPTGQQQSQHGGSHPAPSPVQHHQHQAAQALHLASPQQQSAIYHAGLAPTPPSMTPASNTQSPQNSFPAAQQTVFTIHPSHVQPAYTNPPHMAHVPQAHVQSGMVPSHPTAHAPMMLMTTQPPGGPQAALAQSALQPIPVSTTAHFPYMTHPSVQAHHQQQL
On to `COCCCn1c(=N)c(C(=O)NCC2CCCO2)cc2c(=O)n3ccccc3nc21` (configuration not stated), for which the Potency result is “inactive”. As to `O=C1c2cccc3c(N4CCCCC4)ccc(c23)C(=O)N1c1cccc(O)c1`, the Potency entry is “inactive”. For `CCCCn1/c(=N\C(=O)c2ccco2)c(C(=O)OCC)cc2c(=O)n3cccc(C)c3nc21`, the Potency result was “inactive”. Take `Oc1ccc(/C=C/c2ccc3ccccc3n2)cc1`: the Potency result was “inactive”. The value for `Cc1ccc(C)c(NC(=O)c2ccc3c(=O)n4c(nc3c2)CCC4)c1` was “inactive”; that for `O=c1c2cc([N+](=O)[O-])cc([N+](=O)[O-])c2[nH]n1-c1ccccc1` was 22.4 µM (active); that for `CCN(CC)C(=O)c1cccc(NC(=O)c2cc(C3CC3)nc3c2cnn3C(C)C)c1` was “inactive”. In the case of `O=[N+]([O-])c1ccc(C2=CSC3=NCCN23)cc1`, the Potency result was “inactive”. The entry for `O=S(=O)(Nc1nc2n(n1)C(c1ccc(F)cc1)C=C(c1ccc(Cl)cc1)N2)c1ccccc1` (configuration not stated) is “inactive”; for `Cn1cnc([N+](=O)[O-])c1S(=O)(=O)Oc1ccc(Cl)cc1` it is 31.6 µM (active); for `COC(=O)Cc1c(C)c2c(O)cc(C)cc2oc1=O` it is “inactive”. With `COc1ccc(C2C=C(c3ccccc3)Nc3ncnn32)cc1` (configuration not stated), the Potency entry is “inactive”. On to `COc1ccc(C2=NN(c3ccc(C(=O)O)cc3)C(c3ccc(OC)c(OC)c3)C2)cc1` (configuration not stated), for which the Potency result was “inactive”. The figure for `COC(=O)N1C(=O)[C@@](c2ccccc2)(C2CCCC2)N1C(=O)OC` is 17.8 µM (active); for `Cc1ccc(NC(=O)Cn2sc3ccccc3c2=O)cc1` it is 25.1 µM (active); for `CCOc1ccccc1N(C(C)=O)S(=O)(=O)c1ccc(Cl)cc1` it is “inactive”. For `Nc1c(C(=O)CSc2nnc(Nc3ccc(F)cc3)s2)c(=O)[nH]c(=O)n1C1CC1`, the Potency result was “inactive”. The entry for `O=C(O)c1cc2c(cc1NC(=O)C1CCCC1)OCCO2` is “inactive”.

As to `O=C1CCC([N+](=O)[O-])C(c2ccc3c(c2)OCO3)N1` (configuration not stated), the Potency entry was “inactive”. The entry for `Nc1c2ccccc2nc2ccccc12` is “inactive”; for `N#C/C(=C(/O)COC(=O)c1ccccc1O)c1nc2ccccc2s1` it is “inactive”; for `CCn1c(/C=C/c2ccc(O)cc2)nc2ccccc2c1=O` it is “inactive”. The value for `S=C(c1ccc(-c2ccc(Br)cc2)o1)N1CCOCC1` was “inactive”; that for `Cc1cccn2c(=O)c3cc(C(N)=S)c(=N)n(CCCOC(C)C)c3nc12` was “inactive”.

On to `O=C(/C=C/c1cn(CC(O)CN2CCCCCC2)c2ccccc12)c1ccccc1` (configuration not stated), for which the Potency entry is “inactive”. The value for `CSC1=N/C(=C/c2cccnc2)C(=O)N1Cc1ccccc1` was “inactive”.

Take `COc1ccccc1C1C=C(c2ccc(C(C)C)cc2)Nc2nnnn21` (configuration not stated): the Potency entry is “inactive”. In the case of `CCN(CC)c1cc(C)c2cc(NC(=O)c3cccc(F)c3)ccc2n1`, the Potency was 39.8 µM (active).

For the molecule `Cc1ccccc1NC(=O)c1cc2c(=O)n3cccc(C)c3nc2s1`, the Potency result was “inactive”. Take `Oc1ccc(C[C@H]2CNCCN2CCc2cc(C(F)(F)F)cc(C(F)(F)F)c2)cc1`: the Potency is 31.6 µM (active). The value for `COc1ccc(-c2[nH]c(-c3ccc(C)cc3)nc2SCC(=O)NCc2ccco2)cc1OC` was “inactive”; that for `COc1ccc(-c2nc3ccc(NS(=O)(=O)c4ccc(C)cc4)cc3o2)cc1` was 39.8 µM (active). Consider `NN=C(S)NCCc1ccccc1`, for which the Potency result was “inactive”.

For `Cc1ccc(OC(=O)c2ccncc2)c(C)c1`, the Potency entry was “inactive”. Consider `CC(C)c1ccc2[nH]c(O)c(N=NC(=O)c3cccc(S(=O)(=O)Nc4cccc(Cl)c4)c3)c2c1`, for which the Potency is 1.41 µM (active). For the molecule `Clc1ccc(N2N=C(c3cccs3)CC2c2ccco2)cc1` (configuration not stated), the Potency entry is “inactive”. Regarding `CCN(CC)c1ccc(/C=N/NC(=O)c2cccc(S(=O)(=O)Nc3ccccc3OC)c2)c(O)c1`, the Potency entry was “inactive”. The value for `Oc1cc(CSc2ccc(Cl)cc2)nc(-c2ccccn2)n1` was 1.41 µM (active); that for `Cc1cccnc1Nc1nc(-c2ccccn2)cs1` was 0.794 µM (active). The value for `Cc1cc2c(C)cc(=O)oc2c2c1NCCC2` was “inactive”. The entry for `O=C(Cn1cc(C(F)(F)F)ccc1=O)NCc1ccc(F)cc1` is “inactive”; for `COCCN(CCOC)Cc1c(O)ccc2c1O/C(=C\c1ccc(C)o1)C2=O` it is “inactive”; for `CN1C(=O)c2ccc(NC(=O)c3ccc(Cl)cc3Cl)cc2C1=O` it is “inactive”. For `Nc1c(C(=O)c2ccccc2)sc2nsc(SCCN3CCOCC3)c12`, the Potency result is “inactive”.

With `CCC1Cc2c(nc(N)c3c(N)nc(N4CCCCC4)c(C#N)c23)O1` (configuration not stated), the Potency result is “inactive”. On to `COc1cc(Cn2c(N)c(C#N)c3nc4ccccc4nc32)cc(OC)c1`, for which the Potency entry was “inactive”. The figure for `Cc1ccc2[nH]c(-c3ccc(SCC(=O)Nc4nnc(C)s4)nc3)nc2c1` is 23.8 µM (active).

Regarding `Cc1ccc(C(=O)N/C(=C\c2ccc(Br)cc2)c2n[nH]c(S)n2)cc1`, the Potency is 25.1 µM (active). For the molecule `CCCn1c(=N)c(C(=O)NCc2cccnc2)cc2c(=O)n3ccccc3nc21`, the Potency result was “inactive”. The entry for `O=C(OCC1OC(n2cc(Br)c(=O)[nH]c2=O)C(Br)C1O)c1ccccc1` (configuration not stated) is “inactive”. As for `Cc1nc(NC(=O)/C=C/c2ccccc2)sc1C(=O)Nc1ccc(Cl)cc1`, the Potency is 39.8 µM (active). The value for `CCOC(=O)/C(=C\C=C1/Sc2ccccc2N1CC)C(C)=O` was “inactive”; that for `CCOc1cc(/C=C2/C(=N)N3C(=NC2=O)SN=C3S(=O)(=O)CC)ccc1OC(=O)c1ccco1` was “inactive”.

Consider `O=C(Cn1ccc([N+](=O)[O-])n1)NCc1ccccc1`, for which the Potency entry was “inactive”. The entry for `CN1CCN(c2ccc(S(=O)(=O)N3CCCCC3)cc2NC(=O)c2cccc([N+](=O)[O-])c2)CC1` is “inactive”. The value for `CCn1nc(NC(=O)c2ccco2)c2cc3cc(C)ccc3nc21` was “inactive”. Regarding `O=C(OCc1ccccc1)N1CCc2ccccc21`, the Potency result was “inactive”. On to `CN1CCC(NCCC(c2ccc(F)cc2)c2ccc(Cl)cc2)CC1` (configuration not stated), for which the Potency was 25.1 µM (active). Regarding `CCOC(=O)N(C)c1c(CC)nc2c(OCc3ccc(Cl)cc3)cccn12`, the Potency is 20 µM (active). Turning to `COc1ccc(NC(=O)c2cc3ccccc3cc2O)cc1`, the Potency result was “inactive”.

Take `COc1cc2cc(C(N)=O)c(N)nc2cc1OC`: the Potency result was “inactive”. The entry for `CC1CCCCC12NC(=O)N(CC(=O)N(C)Cc1nc(O)c3ccccc3n1)C2=O` (configuration not stated) is “inactive”; for `CCOc1ccccc1N(CC(=O)NCCSc1ccccn1)S(=O)(=O)c1ccccc1` it is “inactive”; for `CCCCCn1c(N2CCC(Cc3ccccc3)CC2)nc2c1c(=O)[nH]c(=O)n2C` it is 28.2 µM (active). Turning to `Oc1c(Br)cc(Br)cc1/C=N\c1cccnc1`, the Potency entry was “inactive”. The figure for `CC(C)CC(N)c1csc(NC(=O)c2cc(C(C)(C)C)nn2Cc2ccccc2)n1` (configuration not stated) is 31.6 µM (active); for `S=C(NCc1ccccc1)N/N=C/c1cccs1` it is “inactive”.
